Autofluor counter – counter-screen for toxin protease inhibitors: compound fluorescence | compound autofluorescence counterscreen, microsphere flow cytometry; hits give high values | fluorescence intensity (no concentration beside the values) | actives 3.1% (n = 360,000) | AID 624483; in the data active means fluorescence intensity above about 16000; inconclusive means no clear call, values can overlap the other calls
BoNT A protease – blocks Botulinum neurotoxin A light chain protease. AID 588499. inhibition, % at 10 µM. actives 0.17% (n = 360,000). multiplex microsphere protease substrate cleavage, flow cytometry; further: plate controls were buffer without enzyme for full effect and enzyme alone for no effect
GDH-TPI counter – inhibits GDH-TPI coupling enzymes, artifact for Mtb FBA screen; GDH-TPI coupled enzyme counterscreen, NADH absorbance; inhibition, % at 4.8 µM; actives 1.2% (n = 360,000); AID 588335; in the data active means inhibition above about 30%;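 further: 0% = DMSO wells and 100% = wells lacking the enzyme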
FBA Mtb inh – inhibits M. tuberculosis FBA enzyme; P9WQA3; purified M. tuberculosis FBA, fluorescence read-out; inhibition, % at 1 µM; actives 2.3% (n = 360,000); AID 588726; in the data active means inhibition above about 27%;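 further: 0% = vehicle and 100% = reference inhibitor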
Target sequence (P9WQA3 whole entry, looked up): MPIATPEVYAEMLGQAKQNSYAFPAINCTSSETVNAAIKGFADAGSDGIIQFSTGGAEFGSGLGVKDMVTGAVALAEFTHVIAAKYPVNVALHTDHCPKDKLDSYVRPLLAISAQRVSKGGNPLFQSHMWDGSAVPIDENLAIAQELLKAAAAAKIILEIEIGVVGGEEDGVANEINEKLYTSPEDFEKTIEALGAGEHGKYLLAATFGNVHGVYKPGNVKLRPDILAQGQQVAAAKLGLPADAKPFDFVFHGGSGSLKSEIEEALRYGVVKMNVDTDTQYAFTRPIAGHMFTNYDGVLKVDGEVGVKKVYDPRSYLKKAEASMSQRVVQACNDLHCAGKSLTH
Anthrax LF inh2 – anthrax lethal factor protease inhibition | multiplex microsphere protease cleavage assay, LF | inhibition, % at 10 µM | actives 0.12% (n = 360,000) | AID 588501; further: plate controls were buffer without enzyme for full effect and enzyme alone for no effect
BoNT F protease – blocks Botulinum neurotoxin F light chain protease; actives 0.22% (n = 360,000); inhibition, % at 10 µM; Multiplex microsphere protease cleavage assay, flow cytometry; in the data active means inhibition above about 35%, passing the limit was not always enough; inconclusive means no clear call, values can overlap the other calls; further: plate controls were buffer without enzyme for full effect and enzyme alone for no effect
* hit, by the source's call; ? = inconclusive; nt = no result given; + = active, no number. This is a sample that favours compounds with a hit; in the whole collection about 6.7% have one here. Unless noted, no stated cut-off is given here; in the data, active means inhibition above about 30%; inconclusive means no clear call, values can overlap the other calls; inactive means below that.

SMILES	Autofluor counter	BoNT A protease	GDH-TPI counter	FBA Mtb inh	Anthrax LF inh2	BoNT F protease
CCOC(=O)COn1c(SCC(=O)OCC)nc2ccccc2c1=O	?	?	9	-1	?	?
COc1ccc(C2=NN(C(=O)CSc3nnc(C)c(=O)n3N)C(c3ccco3)C2)cc1 (stereo not drawn)	4141	0	-11	1	4	-4
Cc1cc(OCC(=O)N2CCN(c3cccc(Cl)c3)CC2)c2c(C)c(C)c(=O)oc2c1	4785	1	7	2	-1	6
COc1ccc(-c2nnc(SCC(=O)/C(C#N)=C(\C)N)o2)cc1	24309*	?	-4	-1	0	-2
CCOc1cc(S(=O)(=O)N2CCCCC2)ccc1F	22074*	2	-3	1	-2	3
Cc1ccc(CN(CC(=O)NCCc2ccccc2)C(=O)CCCC(=O)Nc2cc(C)on2)cc1	17240*	0	4	1	0	0
Cc1nn(-c2ccccc2C(=O)O)c(=O)c2ccccc12	22783*	0	-4	4	-3	-2
CN1CC(c2ccc(C#N)cc2)C2(COc3ccccc3C2=O)C12C(=O)Nc1ccccc12 (stereo not drawn)	19424*	6	11	0	-7	8
COc1ccc(NC(=O)Nc2cccc3ccccc23)c(OC)c1	6080	0	6	4	2	-1
CN1CCCC1CCNC1C2CC3CC(C2)CC1C3 (stereo not drawn)	16148*	0	20	5	-4	-3
O=C(NCCN1C(=O)C2C3C=CC(C3)C2C1=O)N1CCCCC1 (stereo not drawn)	6256	0	-12	1	-3	-13
O=C(CSc1nnc(-c2ccccc2)n1-c1ccccc1)N1c2ccccc2Sc2ccccc21	21718*	3	10	0	-4	5
O=C(CNCCC1=CCCCC1)Nc1ccccc1N1CCCCC1	17116*	-3	1	3	-8	-11
CCCc1cc(=O)oc2cc(C)cc(OC(=O)c3ccco3)c12	11279	-2	2	-1	-2	-12
O=c1[nH]c2cc3c(cc2cc1CN(CCCO)C(=S)NCc1ccco1)OCO3	4683	1	25	18	5	-3
CN(CCc1ccccc1)Cc1c[nH]c2ccccc12	nt	nt	14	5	nt	nt
COc1cccc(-c2cc(C(=O)NC3CC3)c3ccccc3n2)c1	5103	4	10	-1	-1	8
Clc1ccc(CO/N=C/c2cccs2)cc1	3938	-5	2	1	?	-23
O=C1N(CN2CCC3(CC2)OCCO3)c2ccccc2C12OCCCO2	22108*	3	1	0	-1	2
O=C(OCC(=O)N1CCC(Cc2ccccc2)CC1)c1ccccc1O	4238	0	6	-1	-8	-3
C/C(=N\NC(=O)c1nnn(-c2nonc2N)c1CN(C)c1ccccc1)c1ccc(O)cc1	5422	-1	19	-2	0	-1
N=c1n(CCN2CCOCC2)c2ccccc2n1Cc1ccccc1Br	19620*	0	-8	1	-1	-1
CCN(CC)c1ccc(C2C(C(=O)OC)=C(C)NC(C)=C2C(=O)OC)cc1	22496*	1	21	0	-3	2
O=C(COC(=O)c1ccc(O)cc1)Nc1ccc(Cl)cc1C(=O)c1ccccc1	2110	0	0	-3	-1	-4
CCOC(=O)c1cnc(-n2nc(C)cc2C)nc1N1CC(C)OC(C)C1 (stereo not drawn)	21874*	3	-1	2	-2	1
O=c1[nH]c(=S)[nH]nc1Cc1ccc(Cl)c(Cl)c1	3113	-3	9	6	-1	-12
O=C(COc1ccc(Br)cc1Cl)NC1CCN(Cc2ccccc2)CC1	6283	0	3	-1	2	-2
CC(=O)Nc1ccc(NC(=O)C2C3C=CC(C3)C2C(=O)O)cc1 (stereo not drawn)	3975	3	-4	0	0	-9
COC(=O)/C(C#N)=C/c1c(N2CCCCCC2)nc2c(C)cccn2c1=O	4125	2	0	-2	4	26

Screening results from PubChem.
